Test results taken from PubChem BioAssay (Tox21).
Inconclusive results are not listed. A number with no mark means an inactive call. The source made the active and inactive calls. The call rests on the fitted dose curve; in most records, active means well fitted activation curve with a large enough effect in the repeat runs; inconclusive means weak or mixed curves; inactive means flat fitted curve, though single readings scatter.

experiment: A CellTox Green Cytotoxicity Assay to monitor cytotoxicity in HepG2 cells - 32 hour (AID 1224883); conditions: CellTox Green fluorescence; series mostly up to 76.8 µM; cytotoxicity increase: at the top concentration; further: nearly all actives have a fitted effect of over 50% in size
Text: National Center for Advancing Translational Sciences [NCATS]
NIH Chemical Genomics Center [NCGC]
U.S. Environmental Protection Agency [EPA]
National Institutes of Environmental Health Sciences [NIEHS]
National Toxicology Program [NTP]
Cell-based models are critical for drug discovery. Determining the natural cytotoxic effects resulting from test compounds is an essential research activity. A CellTox Green Cytotoxicity Assay to monitor cytotoxicity in real time of continues cell culture during 40 hours of the compound treatment was used to screen Tox21 10K library compounds in HepG2 cells. CellTox Green Cytotoxicity Assay is a nonlytic, homogeneous, biofluorescent method to measure cytotoxicity in cell culture after experimental manipulation. The assay system uses a proprietary asymmetric cyanine dye that is excluded from viable cells but preferentially stains the dead cell's DNA. […] Viable cells produce no appreciable increases in fluorescence. Therefore, the fluorescence signal produced by the binding interaction with dead cell DNA is proportional to cytotoxicity.
The mixture of HepG2 cell suspension and reagents were dispensed at 600cells/6 ul/well in 1536-well tissue culture treated black solid bottom plates using a Multidrop dispenser. After the assay plates were incubated at a 37 C/5% CO2 incubator for 5 hours, 23 nL of compounds dissolved in DMSO, positive and negative controls was transferred to the assay plate by a pintool work station. The plates were incubated at 37 C for 40 hours. The fluorescence intensity were measured at 0h, 8h, 16h, 24h, 32h and 40h time points using ViewLux plate reader during compound treatment.
On the % scale 0 is the no-effect control and ±100 the full control effect; potency means the concentration at half of the fitted maximal effect.

First: CC(C)C1OCCN1CCOC(=O)NCCCCCCNC(=O)OCCN1CCOC1C(C)C (stereo not given)
Second: CCCC(=O)OCCC(C)CCC=C(C)C (stereo not given)
The “cytotoxicity increase” value of the first is higher: 14.5% for the first, 1.24% for the second.

Going from `CC(O)COC(C)(C)C` (stereo not given) to `CN(C)C(C)(C)CO`, the “cytotoxicity increase” value falls from 6.6% to -7.99%.

Going from `CC(C)(CO)C(O)C(=O)NCCCO` (stereo not given) to `CC(O)CC(C)O` (stereo not given), the “cytotoxicity increase” value rises from -1.19% to 0.972%.

First: CCCCCCCCCCCCCBr
Second: C=CCOC(=O)CCCCCC
The “cytotoxicity increase” value of the first is lower: -6.08% for the first, -4.44% for the second.

Compared with `NCC1(Cc2noc(=O)[nH]2)CCCCC1`, `C[C@H]1[C@@H](c2ccccc2)NC(=O)N1C` is higher in “cytotoxicity increase” value: -11.5% for the first, 1.7% for the second.

First: O=C(O)c1cc2ccccc2nc1C(=O)O
Second: COC(=O)c1ccccc1C(=O)O
The “cytotoxicity increase” value of the first is lower: -5.88% for the first, 4.14% for the second.

Going from `CCOCCOCC` to `CCCSSCCC`, the “cytotoxicity increase” value rises from -5.33% to 7.72%.

Going from `C/C=C(\C)C(C)=O` to `CCC(=O)CC`, the “cytotoxicity increase” value rises from -9.02% to 2.03%.

Going from `O=C(O)CONC(=O)c1ccccc1` to `CCCC(CC)c1ccccc1` (stereo not given), the “cytotoxicity increase” value rises from 5.85% to 11.1%.

Going from `CCC/C=C(\C=O)CC` to `CCCCSCCCC`, the “cytotoxicity increase” value rises from -0.143% to 0.337%.

Going from `CC(Oc1cc(Cl)ccc1Cl)C(=O)O` (stereo not given) to `CN(C)CCCCl`, the “cytotoxicity increase” value falls from -1.02% to -2.77%.

Going from `CC1c2ccccc2CN1NC(=O)c1ccc(Cl)c(S(N)(=O)=O)c1` (stereo not given) to `CN1CCOC(c2ccccc2)c2ccccc2C1` (stereo not given), the “cytotoxicity increase” value rises from -0.73% [at 35.3 µM] to 16.8% [at 35.3 µM].

Compared with `Cn1c(=O)c2[nH]c(Br)nc2n(C)c1=O`, `Nc1nc(-c2ccccc2)c(Br)c(=O)[nH]1` is higher in “cytotoxicity increase” value: -11.8% [at 35.3 µM] for the first, 0.299% [at 35.3 µM] for the second.

First: CC(C)C[C@@H]1[C@H](c2ccccc2)OC(=O)N1CCCN1CCCCCC1
Second: CN(C)CCOC(=O)C(c1ccccc1)C1(O)CCCC1 (stereo not given)
The “cytotoxicity increase” value of the first is higher: 5.7% [at 35.3 µM] for the first, -2.85% [at 35.3 µM] for the second.

First: CO/N=C(/C(=O)N[C@@H]1C(=O)N2C(C(=O)[O-])=C(C[n+]3ccn4ncccc43)CS[C@H]12)c1nsc(N)n1
Second: CO[C@@]1(NC(=O)Cc2cccs2)C(=O)N2C(C(=O)O)=C(COC(N)=O)CS[C@@H]21
The “cytotoxicity increase” value of the first is lower: -11.7% [at 35.3 µM] for the first, -7.95% [at 35.3 µM] for the second.

Compared with `OC1(c2ccc(Cl)cc2)CCNCC1`, `O=C1NC(c2ccccc2)(c2ccccc2)C(=O)N1COP(=O)(O)O` is higher in “cytotoxicity increase” value: -11.4% [at 35.3 µM] for the first, 4.62% [at 35.3 µM] for the second.

Compared with `O=C(CCCCC(=O)Nc1c(I)cc(I)c(C(=O)O)c1I)Nc1c(I)cc(I)c(C(=O)O)c1I`, `O=C(CCCl)NCCc1ccccc1` is higher in “cytotoxicity increase” value: -4.39% [at 35.3 µM] for the first, 1.26% [at 35.3 µM] for the second.

Compared with `O=C(CN1CCNCC1)NC1CCCCC1`, `O=C(O)[C@H](O)c1ccccc1` is higher in “cytotoxicity increase” value: 1.42% [at 35.3 µM] for the first, 8.42% [at 35.3 µM] for the second.

`N[C@@H](Cc1ccc(O)cc1)C(=O)O` gave a cytotoxicity increase of -9.11% [at 6.97 µM].

For `CC12CCC(C1)C(C)(C)C2O` (stereo not given), the Potency was 2190 nM (active).

Compared with `CCOC(CN1CCN(CC(C)C(=O)c2ccccc2)CC1)c1ccccc1` (stereo not given), `CC1(C)CC(OC(=O)CCCCCCCCC(=O)OC2CC(C)(C)NC(C)(C)C2)CC(C)(C)N1` is higher in cytotoxicity increase: -18.4% [at 15.8 µM] for the first, -10.5% [at 15.8 µM] for the second.
